Assay outcomes: PubChem, National Center for Advancing Translational Sciences (NCATS)
Only some compounds are listed: those with a hit (about 5.8% of all), similar ones and a draw of the others.
Luciferase inh: firefly luciferase inhibition. P08659. purified firefly luciferase, luminescence, 8 min. Potency, µM (top dose mostly 57.1 µM), most hits filed as inhibitors. 2.2% of 72,000 active. AID 411; further: nearly all actives have a fitted effect of over 40% in size
Target sequence (P08659 whole entry, looked up): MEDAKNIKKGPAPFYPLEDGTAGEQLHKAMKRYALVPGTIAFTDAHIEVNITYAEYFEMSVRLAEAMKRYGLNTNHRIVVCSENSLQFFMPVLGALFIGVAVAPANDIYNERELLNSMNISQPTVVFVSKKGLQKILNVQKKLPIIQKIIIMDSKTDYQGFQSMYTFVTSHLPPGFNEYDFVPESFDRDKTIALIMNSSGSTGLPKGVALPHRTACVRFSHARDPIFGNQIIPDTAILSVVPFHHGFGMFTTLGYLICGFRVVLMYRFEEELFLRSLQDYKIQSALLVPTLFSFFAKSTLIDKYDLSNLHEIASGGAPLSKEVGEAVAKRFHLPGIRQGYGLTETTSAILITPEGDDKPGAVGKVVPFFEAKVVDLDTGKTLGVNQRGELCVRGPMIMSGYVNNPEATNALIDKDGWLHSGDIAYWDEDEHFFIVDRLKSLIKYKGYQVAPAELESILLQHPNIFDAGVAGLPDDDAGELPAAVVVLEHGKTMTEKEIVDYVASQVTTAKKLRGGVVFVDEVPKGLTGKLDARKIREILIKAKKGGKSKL
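Inhibition of light generation by firefly luciferase from ATP and luciferin was profiled with concentration-response curves per sample, ATP held at 10 uM within the enzyme's linear range. Plates were read by luminescence after an 8-minute ambient incubation.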
TSHR ag: agonists of human thyroid stimulating hormone receptor | P16473 | HEK293-CNG-TSHR cells (CNG channel as cAMP sensor), membrane potential dye, cAMP | Potency, µM (top dose mostly 57.1 µM), actives largely listed as activators | 0.48% of 73,000 active | AID 926; active means well fitted activation curve with a large enough effect in the main read-out, with a control signal flat, not every such curve was filed as active; inconclusive means small, poorly fitted or top-dose-only effect, or a change in a side signal; inactive means no such curve, though single readings can be large or run the other way; reference of the percent scale not stated here;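 further: the control signal comes from parental cells without the receptor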
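HEK 293 cells stably expressing TSHR and a modified CNG channel, with CNG-only parental cells as counterscreen, were preloaded 60 min at room temperature with membrane potential dye containing 100 uM RO 20-1724. Compound exposure was 30 min, and depolarization was read as fluorescence at 590 nm.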
HEK293 cAMP cs: raises cAMP in parental HEK293 cells, TSHR agonist counter-screen; 2.5% of 73,000 active; Potency, µM (top dose mostly 57.1 µM), most hits filed as activators; parental HEK293 CNG cAMP sensor, membrane potential fluorescence; further: nearly all actives have a fitted effect of over 55% in size
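Parental HEK 293 cells stably expressing a cAMP-gated CNG channel were loaded with membrane potential dye containing 100 uM RO 20-1724 for 60 min. Compound added for 30 min; depolarization read as fluorescence intensity at 590 nm.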
GBA mod: human lysosomal glucosylceramidase modulation. 1.1% of 48,000 active. AID 360. purified enzyme, resorufin glucoside fluorescence (screen aimed at inhibitors), 20 min. P04062. Potency, µM; in the data active means potency below about 15 µM; inconclusive means mostly about 16 µM to 33 µM;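 further: the screen sought inhibitors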
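Compounds titrated against 0.2 nM normal enzyme, 30 uM resorufin beta-D-glucopyranoside substrate, citrate/phosphate buffer with taurocholate and tween-20, pH 5.9. Reaction ran 20 min at room temperature; fluorescence (Ex 548/Em 600) gave AC50.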
Bst PK mod: modulators of Bacillus stearothermophilus pyruvate kinase. Potency, µM. 1.2% of 51,000 active. purified pyruvate kinase, luminescence ATP production; ribose 5-phosphate activator present at AC10; in the data active means potency below about 11 µM; inconclusive means mostly about 12 µM to 25 µM;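 the screen sought inhibitors and activators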
Each line names hits and unclear results; the compound was inactive in the other large screens. Unless noted, the call rests on the fitted dose curve; in most records, active means well fitted curve in the direction sought with a large enough effect; inconclusive means small, poorly fitted or top-dose-only effect, or another doubt; inactive means no such curve, though single readings can be large; an effect the other way counts as inactive or inconclusive.

Cc1cccc(OCc2nc(-c3nonc3N)no2)c1C	TSHR ag inconclusive, HEK293 cAMP cs inconclusive
COC(=O)c1c(NC(=O)c2ccc(C)o2)sc2c1CCCCC2	none (no result: TSHR ag, GBA mod, Bst PK mod)
CC(C)Cn1cnc2c(SCc3ccc(Cl)cc3Cl)nc(N)nc21	none (no result: GBA mod, Bst PK mod)
CC(C)C[C@@H](CC(=O)N[C@@H](CCCN)CC(=O)N[C@@H]1CCCC[C@H]1C(=O)N[C@H](CC(=O)N[C@@H](CCC(=O)O)CC(=O)O)CC(C)C)NC(=O)[C@@H]1CCCC[C@H]1N	none (no result: Luciferase inh, TSHR ag, GBA mod, Bst PK mod)
Cc1ccccc1-c1ccc(C=Nc2c(C)n(C)n(-c3ccccc3)c2=O)o1	Luciferase inh 16µM (no result: TSHR ag)
CCOc1ccc(-c2nc(C#N)c(N3CCN(C)CC3)o2)cc1	GBA mod inconclusive, Bst PK mod inconclusive
CCC(C)(C)NC(=O)C(c1ccccc1F)N(Cc1ccco1)C(=O)c1csnn1 (stereo not given)	none
CN1CCN(c2nc(-c3ccoc3)nc3ccccc23)CC1	TSHR ag 5.01µM (no result: GBA mod, Bst PK mod)
O=C1NC(c2cccs2)Nc2sc3c(c21)CCCC3 (stereo not given)	Bst PK mod 2.89
CCC(C)(C)NC(=O)C(c1ccc(C)o1)N(Cc1cccs1)C(=O)Cn1nnc2ccccc21 (stereo not given)	TSHR ag inconclusive, HEK293 cAMP cs 15.8µM
N#C[C@@H](Cc1ccc(O)c(O)c1)C(=O)N1CCc2ccccc21	none (no result: GBA mod, Bst PK mod)
O=C(c1ccc2c(c1)OCO2)N1CCN(c2ccccc2)CC1	TSHR ag inconclusive, HEK293 cAMP cs 16µM
CC(C)=CCC/C(C)=C/CO/N=C1/C[C@@H](O)[C@@H](O)[C@@H]2[C@@H]3C(=O)N(c4cccc(Oc5ccccc5)c4)C(=O)[C@H]3CC[C@@H]12	none (no result: GBA mod, Bst PK mod)
Cc1nc(N2CCC(C)CC2)c2oc3ccccc3c2n1	TSHR ag inconclusive, HEK293 cAMP cs 25µM (no result: Bst PK mod)
CCOC(=O)CCN1CCN(C(=O)c2ccc(-n3c(=O)c(=O)[nH]c4ccccc43)cc2)CC1	none (no result: Luciferase inh, GBA mod, Bst PK mod)
COc1cccc(-c2cc(NCc3cnc(C)cn3)ncn2)c1	none (no result: GBA mod, Bst PK mod)
CCC(c1nnnn1Cc1ccc2c(c1)OCO2)N1CCN(c2ccc(F)cc2)CC1 (stereo not given)	TSHR ag inconclusive, HEK293 cAMP cs 16µM
COCCn1c(C)cc(C(=O)CSc2ncn[nH]2)c1C	none
COC(=O)Cc1cc(=O)[nH]c(Nc2nc3ccccc3o2)n1	Luciferase inh 16µM (no result: GBA mod, Bst PK mod)
C=CCn1c(=O)c(C(=O)NCCNCC)c(O)c2ccccc21	TSHR ag inconclusive, HEK293 cAMP cs 13µM
CN(C)c1nc(N)c(C(=O)Nc2cccnc2)nc1Cl	none (no result: Luciferase inh, GBA mod, Bst PK mod)
c1ccc(-c2nc3ccccc3o2)nc1	none (no result: Bst PK mod)
Nc1ccc2oc(-c3ccccn3)nc2c1	Luciferase inh 20µM (no result: Bst PK mod)
FC(F)(F)c1ccccc1-c1cc(NCc2cccnc2)ncn1	none (no result: GBA mod, Bst PK mod)
Oc1ccc(Cc2cc(Cl)cc(Cl)c2O)cc1Cl	none (no result: GBA mod, Bst PK mod)
O=C(Nc1ccc2nc(-c3cccnc3)[nH]c2c1)c1ccco1	Luciferase inh 15.8µM (no result: GBA mod, Bst PK mod)
CCCn1cnc2cc(NCc3ccccn3)ccc21	Luciferase inh 16µM (no result: GBA mod, Bst PK mod)
Cc1ccc2nc(-c3cccc(NC(=O)c4ccco4)c3)[nH]c2c1	Luciferase inh 10µM, Bst PK mod 6.36
O=C(c1cccc(F)c1)N1CCc2ccccc21	none (no result: GBA mod, Bst PK mod)
COCCn1c(C)cc(C(=O)CSc2nc3ccccc3o2)c1C	Luciferase inh 7.9µM, TSHR ag inconclusive, HEK293 cAMP cs inconclusive (no result: Bst PK mod)
CCOC(=O)C1=C(C)NC(SCC(=O)Nc2cc(C)on2)=C(C#N)C1c1cccs1 (stereo not given)	GBA mod 1.9
CCNc1ncc2nc(-c3ccc(OC)cc3)c(=O)n(Cc3cccc(OC)c3)c2n1	TSHR ag inconclusive, HEK293 cAMP cs inconclusive (no result: GBA mod, Bst PK mod)
O=C(O)c1oc(C(=O)O)c(C(=O)O)c1C(=O)O	none (no result: GBA mod, Bst PK mod)
NC(=O)C/C=C\CC(N)=O	none (no result: GBA mod, Bst PK mod)
COc1ccc(Cn2c(C3CC3)nc3ccc(NC(=O)C4CC4)cc3c2=O)cc1	Luciferase inh 16µM, TSHR ag inconclusive, HEK293 cAMP cs inconclusive (no result: Bst PK mod)
COc1cc(C(=O)N2CCN(C(=O)COc3ccc4ccccc4c3)CC2)cc(OC)c1OC	Luciferase inh 7.9µM (no result: GBA mod, Bst PK mod)
CCCn1cnc2cc(NCc3cccc(OC)c3O)ccc21	Luciferase inh 16µM, GBA mod inconclusive (no result: Bst PK mod)
CCCCCCNC(=O)Nc1ccc(S(=O)(=O)Nc2ccc(CCNC[C@H](O)COc3ccc(O)cc3)cc2)cc1	none (no result: Luciferase inh, GBA mod, Bst PK mod)
N[C@@H](CSCc1ccccc1)C(=O)O	none (no result: GBA mod, Bst PK mod)
CCCCCCCCCCCCCCCCCC(=O)NC[C@@H](COP(=O)([O-])OCC[N+](C)(C)C)OCC	none (no result: GBA mod, Bst PK mod)
Cc1cc(C)nc(N2CCN(c3nc(C)nc4c3oc3ccccc34)CC2)n1	none
